Assay results: PubChem BioAssay (Tox21)
Records with an inconclusive call do not appear. The source made the active and inactive calls. Unless noted, calls come from the whole dose curve; as a rule, active = well fitted curve in the direction sought with a large enough effect in the repeat runs; inconclusive = weak or mixed curves; inactive = no such curve, though single readings can be large; an effect the other way counts as inactive or inconclusive.

How the values were obtained:
[1] = qHTS assay to identify small molecule agonists of the vitamin D receptor (VDR) signaling pathway - cell viability counter screen (AID 743224); note: series mostly up to about 63 µM; nearly all actives have a fitted effect of over 50% in size
Method in brief: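 VDR-bla cells, 4 h after plating, exposed to compounds for 16 h at 37C; viability then read in the same wells as CellTiter-Glo luminescence after 30 min at room temperature, following the bla FRET read.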

[2] = qHTS assay to identify small molecule antagonists of the vitamin D receptor (VDR) signaling pathway - cell viability counter screen (AID 743225); note: nearly all actives have a fitted effect of over 50% in size
Method in brief: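 Read-out: CellTiter-Glo luminescence measured 30 min after reagent addition at room temperature. Cells were VDR-bla HEK 293T exposed 16 h at 37C, 5% CO2, to compound with 3 nM final calcitriol agonist.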

[3] = qHTS assay to identify small molecule agonists of the NFkB signaling pathway (AID 1159509; active = well fitted curve in the direction sought with a large enough effect in the signal ratio in the repeat runs, not every such curve was filed as active; the % refers to the signal ratio; note: series mostly up to about 61 µM)
Method in brief: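 ME-180 NFkB-bla, 2,000 cells/well, overnight plating; cpd pinned in DMSO, 5 h 37 C; B/G FRET substrate 1.5 h RT; ex 405, em 460/530 nm.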

[4] = qHTS assay to identify small molecule agonists of the NFkB signaling pathway - cell viability counter screen (AID 1159515; calls by dose curve; note: series mostly up to about 61 µM; nearly all actives have a fitted effect of over 55% in size)
Method in brief: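 NFkB-bla ME-180 cells, 2,000/well, plated overnight at 37 C; compound added for 5 hr at 37 C. Viability read in the same wells as the bla reporter, by CellTiter-Glo luminescence after 30 min at room temperature.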

[5] = qHTS assay to identify small molecule agonists of the endoplasmic reticulum stress response signaling pathway - cell viability counter screen (AID 1159517; calls by dose curve; note: nearly all actives have a fitted effect of over 50% in size; note: potency is the fitted concentration of half-maximal effect)
Method in brief: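 HeLa cells carrying an ESRE-driven beta-lactamase reporter receive compound for 5 hr at 37 C. Cell viability is then gauged with CellTiter-Glo by luminescence, 30 min at room temperature.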

[6] = biological target: Nuclear receptor ROR-gamma (Homo sapiens) (UniProt P51449); assay: qHTS assay to identify small molecule antagonists of the retinoid-related orphan receptor gamma (ROR-gamma) signaling pathway (AID 1159521; note: nearly all actives have a fitted effect of over 50% in size; note: potency is the fitted concentration of half-maximal effect)
Method in brief: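 CHO Tet-on RORγ, RORE-luc reporter. Cpd 2 h pre-incubation, then dox hyclate 1 uM final, 16 h, 37 C/5% CO2. ONE-Glo luminescence; decrease = antagonist.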

[7] = qHTS assay to identify small molecule agonists of the AP-1 signaling pathway - cell viability counter screen (AID 1159525; calls by dose curve; note: nearly all actives have a fitted effect of over 55% in size)
Method in brief: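 Luminescent ATP readout (Cell Titer Glo, 30 min RT), normalised to DMSO and tetra n-octyl ammonium bromide controls. Cells were ME-180 AP-1-bla in 0.5% dialyzed FBS Opti-MEM, with a 5 h, 37 °C compound exposure.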

[8] = qHTS assay to identify small molecule agonists of the AP-1 signaling pathway (AID 1159526; calls by dose curve)
[9] = biological target: Retinoic acid receptor RXR-alpha (Homo sapiens) (UniProt P19793); assay: qHTS assay to identify small molecule agonists of the RXR signaling pathway (AID 1159527; calls by dose curve; note: nearly all actives have a fitted effect of over 35% in size; note: potency is the fitted concentration of half-maximal effect)
Method in brief: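 Read-out: beta-lactamase FRET ratio (405 nm excitation, 460 and 530 nm emission) after 2 hr substrate loading at room temperature. Cells were RXR-alpha-UAS-bla HEK 293T treated with compounds for 16 hr in 2% charcoal-stripped FBS medium.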

[10] = qHTS assay to identify small molecule antagonists of the retinoid acid receptor (RAR) signaling pathway - cell viability counter screen (AID 1159551); note: nearly all actives have a fitted effect of over 35% in size
Method in brief: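 C3RL4 RARE-luciferase cells, 1,000/well, incubated overnight, then dosed with compound plus 1 uM retinol (final). After 6 hr at 37 C, viability read by CellTiter-Glo ATP luminescence following 30 min at room temperature.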

[11] = qHTS assay to identify small molecule antagonists of the retinoic acid receptor (RAR) signaling pathway (AID 1159552; note: nearly all actives have a fitted effect of over 50% in size)
Method in brief: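 Cells of the C3RL4 line were seeded, incubated overnight, then dosed with compounds in DMSO followed immediately by retinol (1 uM final). Six hours later luciferase detection reagent went in; signal was measured after 30 min at RT.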

[12] = qHTS assay to identify small molecule agonists of the retinoic acid receptor (RAR) signaling pathway (AID 1159553)
Method in brief: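 C3RL4 RARE-luciferase cells were seeded at 1,000/well and grown overnight at 37 C, then exposed to compounds for 6 hr at 37 C, 5% CO2. Luciferase reagent was added and luminescence was read after 30 min at room temperature.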

[13] = qHTS assay to identify small molecule agonists of the RXR signaling pathway - cell viability counter screen (AID 1159529); note: nearly all actives have a fitted effect of over 50% in size; note: potency is the fitted concentration of half-maximal effect
Method in brief: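 HEK 293T RXRa-bla cells, 2% CS-FBS; 5 h settle; cpd 16 h 37 C, 5% CO2; CellTiter-Glo 30 min RT, luminescence. Tetraoctyl ammonium bromide as positive control.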

[14] = qHTS assay to identify small molecule antagonists of the retinoid-related orphan receptor gamma (ROR-gamma) signaling pathway - cell viability counter screen (AID 1159520); note: nearly all actives have a fitted effect of over 50% in size
Method in brief: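 Cytotoxicity was read from cellular ATP (CellTiter-Glo luminescence) after 16 hr at 37 C with 1 uM doxycycline induction. The inducer was added 2 hr after compound transfer to Tet-on ROR gamma CHO cells.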

[15] = qHTS assay to identify small molecule antagonists of the estrogen related receptor (ERR) signaling pathway - cell viability counter screen (AID 1224818);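 note: series mostly up to about 46 µM; viability measured after 17.5 h of compound exposure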
Method in brief: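 ERR cells, 2,000 per well, compound added after 6 h and incubated 17.5 h at 37 C. Viability read by CellTiter-Fluor fluorescence after a further 30 min at 37 C.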

[16] = qHTS assay to identify small molecule agonists of the estrogen related receptor (ERR) signaling pathway (AID 1224820)
Method in brief: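 Cells: ERR line from NTP, 2,000/well. Pre-incubation 6 h, 37 C/5% CO2. Compound (DMSO) pin transfer, 18 h 37 C. One-Glo, 30 min RT, luminescence.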

[17] = qHTS assay to identify small molecule agonists of the estrogen related receptor signaling pathway with the pleiotropic PPARgamma coactivator (PGC) (AID 1224823)
Method in brief: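 Steps: plate PGC/ERR cells at 2,000 cells/well; incubate 6 h, 37 C/5% CO2; pin-transfer compounds (DMSO); incubate 18 h, 37 C; add One-Glo; 30 min RT; read luminescence.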

Measured: Potency

Retinoic acid receptor RXR-alpha (Homo sapiens), sequence (P19793 whole entry, looked up): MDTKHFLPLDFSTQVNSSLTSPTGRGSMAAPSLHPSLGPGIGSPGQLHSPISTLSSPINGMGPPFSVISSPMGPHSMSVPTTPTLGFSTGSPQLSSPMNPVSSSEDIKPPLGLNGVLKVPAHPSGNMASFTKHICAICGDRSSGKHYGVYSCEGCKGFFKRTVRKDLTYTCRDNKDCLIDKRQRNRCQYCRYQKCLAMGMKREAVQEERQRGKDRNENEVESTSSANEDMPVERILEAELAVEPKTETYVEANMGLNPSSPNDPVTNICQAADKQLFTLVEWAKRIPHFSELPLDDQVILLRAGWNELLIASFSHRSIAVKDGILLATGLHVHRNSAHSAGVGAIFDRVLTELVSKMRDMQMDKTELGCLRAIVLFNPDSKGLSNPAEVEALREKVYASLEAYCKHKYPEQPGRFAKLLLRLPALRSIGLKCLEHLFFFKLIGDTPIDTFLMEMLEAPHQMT

O=[N+]([O-])c1ccc(F)c([N+](=O)[O-])c1
active: [5] 17.5 µM | [6] 49 µM
not listed: [13] | [14] | [15] | [16] | [17]
inactive: all other assays above

O=C(O)C(F)(F)C(F)(F)C(F)(F)C(F)(F)C(F)(F)C(F)(F)C(F)(F)C(F)(F)C(F)(F)C(F)(F)F
active: [9] 11.6 µM
not listed: [14] | [15] | [16] | [17]
inactive: all other assays above

O=C(NCc1cccnc1)Nc1ccc([N+](=O)[O-])cc1
not listed: [2] | [9] | [14] | [15] | [16] | [17]
inactive: all other assays above

CC1Sc2c(C(=O)O)c(=O)c3cc(F)c(N4CCNCC4)cc3n21 (stereo not given)
not listed: [14] | [15] | [16] | [17]
inactive: all other assays above

CCCCNP(N)(N)=S
inactive: [1] | [2] | [3] | [4] | [5] | [14] | [7] | [13] | [10]

O=C1NCN(c2ccccc2)C12CCN(CCCOc1ccc(F)cc1)CC2
inactive: [3] | [4] | [5] | [14] | [7] | [13] | [10]

COc1nn(C(=O)NS(=O)(=O)c2ccccc2OC(F)(F)F)c(=O)n1C
not listed: [6] | [9] | [15] | [16] | [17]
inactive: all other assays above

O=C(C(Cl)(Cl)Cl)C(Cl)(Cl)Cl
not listed: [6] | [15] | [16] | [17]
inactive: all other assays above

C=COC(C)=O
not listed: [2] | [6] | [15] | [16] | [17]
inactive: all other assays above

CNP(=O)(OC)Oc1ccc(C(C)(C)C)cc1Cl (stereo not given)
not listed: [6] | [9] | [13] | [15] | [16] | [17]
inactive: all other assays above

COC(=O)C(Cl)C(=O)OC
not listed: [9] | [15] | [16] | [17]
inactive: all other assays above

[O-][Cl+]O
not listed: [9] | [15] | [16] | [17]
inactive: all other assays above

CC1(C)[C@H](C=C(Cl)Cl)[C@@H]1C(=O)O[C@@H](C#N)c1cccc(Oc2ccccc2)c1
active: [6] 54.5 µM
not listed: [2] | [8] | [13] | [15] | [16] | [17]
inactive: all other assays above

C=CC(=O)OC
not listed: [6] | [15] | [16] | [17]
inactive: all other assays above

CCCN(CCC)c1c([N+](=O)[O-])cc(S(C)(=O)=O)cc1[N+](=O)[O-]
not listed: [2] | [6] | [9] | [11] | [15] | [16] | [17]
inactive: all other assays above

CC(O)(CS(=O)(=O)c1ccc(F)cc1)C(=O)Nc1ccc(C#N)c(C(F)(F)F)c1 (stereo not given)
active: [13] 22.7 µM
not listed: [2] | [6] | [9]
inactive: all other assays above

O=C1C(=O)c2cccc3cccc1c23
inactive: [2] | [3] | [4] | [5] | [14] | [7] | [13] | [10]
